Measurements taken from a collection of fitness landscapes (doi:10.1126/science.1257360).
The full ranking holds about 140,000 sequences; the median of “enrichment ratio after two sorts for PhoP signalling” is about 0, and the highest 2% start at about 11. The full list was thinned out, with the highest values kept by preference.

B1: PhoQ; a variant is named by its letters at X, in order, P23837 (parent)
chain: MKKLLRLFFPLSLRVRFLLATAAVVLVLSLAYGMVALIGYSVSFDKTTFRLLRGESNLFYTLAKWENNKLHVELPENIDKQSPTMTLIYDENGQLLWAQRDVPWLMKMIQPDWLKSNGFHEIEADVNDTSLLLSGDHSIQQQLQEVREDDDDAEMTHSVAVNVYPATSRMPKLTIVVVDTIPVELKSSYMVWSWFIYVLSANLLLVIPLLWVAAWWSLRPIEALAKEVRELEEHNRELLNPATTRELTSLVRNLNRLLKSERERYDKYRTTLTDLTHSLKTPLXXLQXXLRSLRSEKMSVSDAEPVMLEQISRISQQIGYYLHRASMRGGTLLSRELHPVAPLLDNLTSALNKVYQRKGVNISLDISPEISFVGEQNDFVEVMGNVLDNACKYCLEFVEISARQTDEHLYIVVEDDGPGIPLSKREVIFDRGQRVDTLRPGQGVGLAVAREITEQYEGKIVAGESMLGGARMEVIFGRQHSAPKDE

Variants of: B1
Test: enrichment ratio after two sorts for PhoP signalling (ratio (wild type AVST 3.29)); higher = more functional
Details: with PhoP (E. coli)
In the case of RQLF, the enrichment ratio is reported as at most 0.25. For MHPM, the enrichment ratio was at most 0.25. IVSV showed an enrichment ratio of at most 0.25. LDYS showed an enrichment ratio of at most 0.25. PIMI gave an enrichment ratio of at most 0.25. With YPRI the enrichment ratio was at most 0.25. KIFY was tested, and the enrichment ratio was at most 0.25. WIAV gave an enrichment ratio of at most 0.25. In the case of YTIV, the enrichment ratio is reported as 0.385. In the case of STIV, the enrichment ratio is reported as 11.9. KYAV showed an enrichment ratio of at most 0.25. Work on SETV yielded an enrichment ratio of 14.9. With SSTV the enrichment ratio was 10.5. For SLTV, the enrichment ratio was 10.4. TSTV showed an enrichment ratio of 26.5. Variant STIS has an enrichment ratio of 8.13. For NVTV, the enrichment ratio was at most 0.25. In the case of MMTV, the enrichment ratio is reported as at most 0.25. SIAV gave an enrichment ratio of 12.2. GKTV was tested, and the enrichment ratio was at most 0.25. With KFQS the enrichment ratio was at most 0.25. For SNDT, the enrichment ratio was at most 0.25. Work on RWGI yielded an enrichment ratio of at most 0.25. For EKED, the enrichment ratio was at most 0.25. Work on VMLL yielded an enrichment ratio of at most 0.25. Work on GWEH yielded an enrichment ratio of at most 0.25. NLWG was tested, and the enrichment ratio was at most 0.25. DHDD showed an enrichment ratio of at most 0.25. KRSK showed an enrichment ratio of at most 0.25. For APEA, the enrichment ratio was at most 0.25. HQMW was tested, and the enrichment ratio was at most 0.25. In the case of SAMV, the enrichment ratio is reported as 14.1. Variant KAMA has an enrichment ratio of at most 0.25. SPMV was tested, and the enrichment ratio was at most 0.25. SWMV showed an enrichment ratio of at most 0.25. In the case of SAPV, the enrichment ratio is reported as 5.29. Work on STMV yielded an enrichment ratio of 12.8. Work on KYMV yielded an enrichment ratio of at most 0.25. SAMA showed an enrichment ratio of 12.3. Work on SIWV yielded an enrichment ratio of at most 0.25. In the case of SIMV, the enrichment ratio is reported as 13.6. Work on SAFA yielded an enrichment ratio of at most 0.25. SAQV was tested, and the enrichment ratio was 0.569. Variant ILLG has an enrichment ratio of at most 0.25. With KTTK the enrichment ratio was at most 0.25. With TRRW the enrichment ratio was at most 0.25. In the case of QYNE, the enrichment ratio is reported as at most 0.25. MVYP gave an enrichment ratio of at most 0.25. NQPT gave an enrichment ratio of at most 0.25. Work on QHTM yielded an enrichment ratio of at most 0.25. For YDVW, the enrichment ratio was at most 0.25. In the case of KTCA, the enrichment ratio is reported as at most 0.25. For PMGE, the enrichment ratio was at most 0.25. SQMV showed an enrichment ratio of 22.1. KQMV was tested, and the enrichment ratio was at most 0.25. SQMW gave an enrichment ratio of at most 0.25. With YHTC the enrichment ratio was at most 0.25. In the case of AEIH, the enrichment ratio is reported as 60.7. For ADCC, the enrichment ratio was 4.94. For AWCH, the enrichment ratio was at most 0.25. AECH was tested, and the enrichment ratio was 16.5. AECC gave an enrichment ratio of 16.3. Work on AEWH yielded an enrichment ratio of 22.3. Work on AEFH yielded an enrichment ratio of 1.2. Variant AIIH has an enrichment ratio of 2.68. Work on AHIH yielded an enrichment ratio of at most 0.25. For AEWS, the enrichment ratio was 8.72. For AECF, the enrichment ratio was 2.16. Work on AIWH yielded an enrichment ratio of at most 0.25. With MYMC the enrichment ratio was at most 0.25. Variant KQLY has an enrichment ratio of at most 0.25. MMRL gave an enrichment ratio of at most 0.25. Work on RHKQ yielded an enrichment ratio of at most 0.25. HNLQ showed an enrichment ratio of at most 0.25. IHWA was tested, and the enrichment ratio was at most 0.25. In the case of AEMH, the enrichment ratio is reported as 36.8. AEKH showed an enrichment ratio of at most 0.25. AEGP gave an enrichment ratio of at most 0.25. With AEQH the enrichment ratio was at most 0.25. AEGH was tested, and the enrichment ratio was 12.9. Work on AEYH yielded an enrichment ratio of at most 0.25. EVPD showed an enrichment ratio of at most 0.25. Variant EPIP has an enrichment ratio of at most 0.25. In the case of TGEV, the enrichment ratio is reported as 26.6. YYMV was tested, and the enrichment ratio was at most 0.25. For NGMS, the enrichment ratio was at most 0.25. Work on NGMG yielded an enrichment ratio of at most 0.25. For TGMS, the enrichment ratio was 12.8. In the case of GGMS, the enrichment ratio is reported as 1.56. In the case of YTMV, the enrichment ratio is reported as 12.2. Work on QPMV yielded an enrichment ratio of at most 0.25. Work on GGEV yielded an enrichment ratio of at most 0.25. For TGMG, the enrichment ratio was 17.2. In the case of PGMG, the enrichment ratio is reported as at most 0.25. DEEV was tested, and the enrichment ratio was at most 0.25. Variant PEIA has an enrichment ratio of at most 0.25. With HVSH the enrichment ratio was at most 0.25. Work on FEHR yielded an enrichment ratio of at most 0.25. Work on ENVM yielded an enrichment ratio of at most 0.25. With LMNE the enrichment ratio was at most 0.25. Variant WNVD has an enrichment ratio of at most 0.25. Work on RCTL yielded an enrichment ratio of at most 0.25. GGMV gave an enrichment ratio of 5. With NGMV the enrichment ratio was 14. With ICMV the enrichment ratio was 13.2. In the case of ICMW, the enrichment ratio is reported as at most 0.25. NGIV showed an enrichment ratio of at most 0.25. ICIV was tested, and the enrichment ratio was at most 0.25. TGMV was tested, and the enrichment ratio was 12.7. Variant RGMV has an enrichment ratio of at most 0.25. With NGMD the enrichment ratio was at most 0.25. Work on DFEW yielded an enrichment ratio of at most 0.25. DSVD showed an enrichment ratio of at most 0.25. With KHWM the enrichment ratio was at most 0.25. Work on VFFE yielded an enrichment ratio of at most 0.25. With QDVC the enrichment ratio was at most 0.25. Work on AYPL yielded an enrichment ratio of at most 0.25. Variant CSYH has an enrichment ratio of at most 0.25. FHNW was tested, and the enrichment ratio was at most 0.25. Variant IIGT has an enrichment ratio of at most 0.25. SECK showed an enrichment ratio of at most 0.25. Variant SEGD has an enrichment ratio of 1.88. In the case of SEDH, the enrichment ratio is reported as at most 0.25. SECP was tested, and the enrichment ratio was at most 0.25. SEYD was tested, and the enrichment ratio was at most 0.25. In the case of SECA, the enrichment ratio is reported as 19.7. SECL gave an enrichment ratio of 18.7. NECL gave an enrichment ratio of at most 0.25. Variant SEEL has an enrichment ratio of at most 0.25. Work on SECI yielded an enrichment ratio of 28.3. For SEAI, the enrichment ratio was 7.14. SECS gave an enrichment ratio of 20.4. Work on FMWQ yielded an enrichment ratio of at most 0.25. Work on KFFK yielded an enrichment ratio of at most 0.25. Work on EHGM yielded an enrichment ratio of at most 0.25. Variant IQWT has an enrichment ratio of at most 0.25. KMGN was tested, and the enrichment ratio was at most 0.25. YTDA was tested, and the enrichment ratio was at most 0.25. Work on VCDM yielded an enrichment ratio of at most 0.25. With EGPQ the enrichment ratio was at most 0.25. Variant LCVP has an enrichment ratio of at most 0.25. IWCG gave an enrichment ratio of at most 0.25. SECQ was tested, and the enrichment ratio was 11.4. For FECG, the enrichment ratio was 30.4. With SECE the enrichment ratio was 15.4. With SENE the enrichment ratio was at most 0.25. With MECQ the enrichment ratio was at most 0.25. With STCG the enrichment ratio was 9.46. In the case of SRCQ, the enrichment ratio is reported as 1.15. Work on MECG yielded an enrichment ratio of 9.16. Variant FEGG has an enrichment ratio of at most 0.25. With SENW the enrichment ratio was at most 0.25. Work on QECG yielded an enrichment ratio of 23. Variant DDMI has an enrichment ratio of at most 0.25. With WKTT the enrichment ratio was at most 0.25. EERG gave an enrichment ratio of at most 0.25. Variant WYHV has an enrichment ratio of at most 0.25. Variant FLNY has an enrichment ratio of at most 0.25. Variant FECI has an enrichment ratio of 3.72. Variant SECG has an enrichment ratio of 13.7. FECS was tested, and the enrichment ratio was 19.8. In the case of SECV, the enrichment ratio is reported as 24.5. FECA gave an enrichment ratio of at most 0.25. SRCG gave an enrichment ratio of at most 0.25. SRCV showed an enrichment ratio of 5.55. For SLCG, the enrichment ratio was 6.01. SEYV gave an enrichment ratio of 5.27. Variant MMWP has an enrichment ratio of at most 0.25. In the case of LWRR, the enrichment ratio is reported as at most 0.25. In the case of YSRA, the enrichment ratio is reported as at most 0.25. For QHHS, the enrichment ratio was at most 0.25. Work on DQIV yielded an enrichment ratio of at most 0.25. In the case of GESK, the enrichment ratio is reported as at most 0.25. LNST showed an enrichment ratio of at most 0.25. TNST showed an enrichment ratio of 12.6. In the case of GNST, the enrichment ratio is reported as 15.1. GVST gave an enrichment ratio of at most 0.25. In the case of GIST, the enrichment ratio is reported as 8.78. Work on MNST yielded an enrichment ratio of at most 0.25. GEST gave an enrichment ratio of 16.9. Work on MEST yielded an enrichment ratio of 5.63. For ARCL, the enrichment ratio was 4.81. GDEI was tested, and the enrichment ratio was at most 0.25. For EMQY, the enrichment ratio was at most 0.25. In the case of PNEV, the enrichment ratio is reported as at most 0.25. For IGRG, the enrichment ratio was at most 0.25. Variant IFWY has an enrichment ratio of at most 0.25. With SWHL the enrichment ratio was 0.549. Variant HMCK has an enrichment ratio of at most 0.25. With YTWG the enrichment ratio was at most 0.25. CTDF showed an enrichment ratio of at most 0.25. TTSF gave an enrichment ratio of 13.7. For CKFF, the enrichment ratio was at most 0.25. STWG was tested, and the enrichment ratio was at most 0.25. TTDF gave an enrichment ratio of 16.9. For KQSF, the enrichment ratio was at most 0.25. In the case of YTSF, the enrichment ratio is reported as at most 0.25. YTDF showed an enrichment ratio of at most 0.25. For TTWG, the enrichment ratio was 12.2. With CKAF the enrichment ratio was at most 0.25. CKMF gave an enrichment ratio of 38.2.
